# Sampled rows, rich in hits. Any-hit rate of the full collection: about 1.4%.
# AID504770: growth inhibition of E. coli YBA685, primary screen, V. cholerae RctB inhibitors; z-score (test concentration not listed); 130,000 tested, 0.27% active; AID 504770, 2011; E. coli YBA685 rctB-dependent plasmid, OD600 growth, 3 h; stronger effect = lower value; in the data active means z-score below about -2, passing the limit was not always enough
# Polio RdRp inh: poliovirus RdRp elongation inhibitors, primary screen, biochemical, fluorescence polarization, total intensity. Genome polyprotein (Poliovirus type 1 (strain Mahoney)), P03300. 150,000 tested, 0.66% active. % elongation, % (compound at 16.7 µg/mL). poliovirus polymerase elongation; stronger effect = lower value. AID 588519, 2011; in the data active means % elongation below about 90%
# MbtI inh: MbtI salicylate synthase inhibitors, primary screen, biochemical, fluorescence intensity; P9WFX0; purified MbtI enzyme, fluorescence intensity read-out; inhibition, % (concentration not given with the values); 100,000 tested, 0.89% active; AID 493033, 2011; in the data active means inhibition mostly above about 56%, no sharp cut-off; inactive means mostly below about 77%
# Mtb MenB inh: M. tuberculosis MenB inhibitors, primary screen, biochemical, absorbance; 1,4-dihydroxy-2-naphthoyl-CoA synthase (Mycobacterium tuberculosis (strain ATCC 25618 / …; MenB enzyme assay, absorbance read-out; inhibition, % (test concentration not listed); 100,000 tested, 0.43% active; AID 540299, 2011; in the data active means inhibition above about 21%, passing the limit was not always enough
# Target sequence (P9WNP5 whole entry, looked up): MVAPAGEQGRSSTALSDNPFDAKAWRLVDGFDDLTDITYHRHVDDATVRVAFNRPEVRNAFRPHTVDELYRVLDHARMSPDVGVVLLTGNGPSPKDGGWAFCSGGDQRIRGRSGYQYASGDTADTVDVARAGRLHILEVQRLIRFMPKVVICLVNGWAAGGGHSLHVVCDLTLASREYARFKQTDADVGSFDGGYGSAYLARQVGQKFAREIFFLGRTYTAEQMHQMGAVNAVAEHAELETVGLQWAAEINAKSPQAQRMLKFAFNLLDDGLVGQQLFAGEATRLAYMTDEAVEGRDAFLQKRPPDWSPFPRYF
# An asterisk follows results filed as active; . = not tested or not shown; ! = not active in a repeat.
SMILES,AID504770,Polio RdRp inh,MbtI inh,Mtb MenB inh
O=C1c2ccccc2C(=O)N1CSc1ncnc2c1cnn2-c1ccccc1,-0.85,101.0,-10.5,2.1
FC(F)(F)Cc1nc2ccccc2s1,1.1,103.0,-1.4,.
CCCCNC(=O)CCC(=O)NNc1nc2ccccc2c2nc(-c3ccccc3)nn12,.,106.0,.,.
CC1(C)CC(=O)C2=C(C1)N(Cc1ccco1)C1=C(C(=O)c3ccccc31)C2c1ccc(F)cc1 (centres undefined),1.25,101.0,14.3,16.4
CCOc1cc2sc(N3CCC(C(=O)Nc4ccc(CC)cc4)CC3)nc2cc1Br,.,111.0,.,.
CC1CC(C)CN(CCC(=O)Nc2ccccc2F)C1 (centres undefined),0.2,100.0,11.6,-51.6
O=C(NCC1CCCO1)Nc1ccccc1 (centres undefined),0.1,100.0,-0.4,3.6
Nc1nncn1C(=O)c1ccc(Br)cc1,-0.65,101.0,-5.8,-18.0
COc1ccc(CN(Cc2nc3ccccc3c(=O)[nH]2)C(=O)NCc2ccccc2)cc1,-3.55*,105.0,5.5,-41.1
CNc1ccc(O)cc1,1.05,59.0*,101.3*,.
COc1ccc(CNCc2cccc(OC)c2)cc1,-0.25,89.0*,4.8,0.3
C=CCN1C(=O)C(=O)/C(=C(\O)c2ccccc2)C1c1ccccc1 (centres undefined),1.9,101.0,5.5,20.4
CCN1CCCC1CNc1ncnc2c1cnn2-c1ccc(C)cc1 (centres undefined),-1.1,101.0,118.3,-21.8
COc1ccc(C2CC(=O)N3CN(C4CCCCC4)CSC3=C2C#N)cc1 (centres undefined),.,75.0*,.,.
O=C1Cc2ccccc2C(=O)N1Cc1ccc2c(c1)OCO2,-0.25,75.0*,-4.3,.
Cc1ccc(/C=C2/CC(C)C/C(=C\c3ccc(C)o3)C2=O)o1 (centres undefined),1.9,120.0,92.2*,-47.6
CCCn1nnnc1SCC(=O)c1ccccc1,1.55,103.0,3.3,30.6*
Cc1cc(NS(=O)(=O)c2ccc(N3C(=O)C=CC3=O)cc2)no1,2.25,98.0,93.0*,11.8
CCOC(=O)c1ccc(-n2c(N)c(C(=O)NCC3CCCO3)sc2=S)cc1 (centres undefined),-0.6,96.0,92.3*,-12.7
O=S(=O)(c1ccc(Cl)cc1)c1nnn2c1nc(NCc1ccc3c(c1)OCO3)c1sccc12,.,108.0,.,.
CNC(=O)C1C2C=CC3(O2)C1C(=O)N(C1CC1)C3C(=O)NCc1ccc(OC)cc1 (centres undefined),-0.45,102.0,-4.3,47.9*
CN1CC(=O)NC(=O)C1,-0.15,84.0*,31.6,-3.8
CC(C)Cn1c(=S)[nH]c2ccccc21,0.7,99.0,17.0,0.3
Cc1cc(C(=O)NN2C3CSC2CS3)no1,-0.25,99.0,-4.3,75.4*
O=S(=O)(c1cccs1)c1cccs1,-0.65,.,.,.
SMILES,AID504770,Polio RdRp inh,MbtI inh,Mtb MenB inh
Cc1ccc2occ(CC(=O)Nc3cccc(C(F)(F)F)c3)c2c1,-0.1,101.0,4.9,-23.6
CCCc1cc(=O)oc2cc(O)cc(O)c12,-0.85,.,.,.
CN(Cc1cccs1)S(=O)(=O)c1ccc(Cl)nc1,-0.35,102.0,-6.1,-3.7
CCCn1c(=S)[nH]c2ccccc21,-0.8,103.0,86.0*!,-5.9
CSc1sc(-c2ccn(C(=O)Nc3ccccc3)n2)c2c1C(=O)CC(C)(C)C2,0.55,98.0,-0.2,-16.0
c1ccc(CCc2nn3c(COc4ccccc4)nnc3s2)cc1,-1,99.0,76.2*,-33.7
CCCCN1COc2c(cc(Cl)c3cccnc23)C1,-5.8*,101.0,-119.5,-9.5
COc1ccc(C=C2C(=O)N(C)C(=S)N(C)C2=O)c(C)c1,-0.75,98.0,5.5,-56.0
CCOC(=O)C1CCCN(C(=O)CSc2ccc(NC(C)=O)cc2)C1 (centres undefined),1.55,100.0,66.6*,0.0
CC(NCC(=O)NN)c1ccccc1 (centres undefined),0.15,99.0,-0.1,-13.5
O=c1sc2c(n1-c1ccccc1)SCC1COc3ccccc3C21 (centres undefined),0.6,95.0,21.1,-17.4
O=C(O)c1nn(C2CCOC2=O)c(=O)c2ccccc12 (centres undefined),0.75,99.0,-13.4,-25.1
COc1ccccc1N1CCN(C(=O)c2nc(-c3ccc(C)cc3)n3c2CCCCC3)CC1,.,109.0,.,.
COc1ccc(CSc2cccc3cccnc23)cc1,-0.55,105.0,32.6,.
Cn1cccc1C(=O)NC(=O)CSc1nc2ncc(Cl)cc2[nH]1,-1.05,103.0,-4.0,-27.8
CCOC(=O)CN1CSC2=C(C#N)C(c3ccc(OC)cc3)CC(=O)N2C1 (centres undefined),0.55,102.0,79.9,5.9
CCn1cc(C(=O)O)c(=O)c2cc(F)c(N3CCNCC3)nc21,-3.55*,104.0,-31.4,6.1
Cc1cc(C)cc(C(=O)NCCc2csc(-c3ccc(C(F)(F)F)cc3)n2)c1,.,112.0,.,.
CCc1nn2c(=O)cc(COC(=O)c3ccc4c(c3)OCO4)nc2s1,.,104.0,.,.
NCCCn1c2c(c3ccccc31)CCCC2,-1.65,99.0,.,-7.0
CCOC(=O)C(Nc1cccc(F)c1)c1ccccc1 (centres undefined),0.1,.,-6.7,.
O=S(=O)(N=C1SCCS1)c1ccccc1,-0.2,.,.,.
Cc1cc(Br)cc(C)c1OCCCN(C)C,0.5,88.0*,-4.1,-1.1
CCC(C)(C)C(=O)Nc1nnc(COC)s1,0.25,101.0,9.5,33.0*
O=C1C=CC(=O)N1c1ccc(C(F)(F)F)cc1,-1,.,.,.
SMILES,AID504770,Polio RdRp inh,MbtI inh,Mtb MenB inh
Cn1c(=O)c(C2=NS(=O)(=O)c3ccccc3N2)c(O)c2ccccc21,0,99.0,-4.5,32.8*
CC1CCN(S(=O)(=O)c2ccc(NC(=O)c3ccc(C(C)(C)C)cc3)cc2)CC1,-0.05,101.0,91.7,-14.3
COc1ccc(C(=O)CSC#N)cc1OC,-0.6,97.0,.,31.8*
N=C1S/C(=C\c2ccc(-c3ccccc3F)o2)C(=O)N1c1ccc2c(c1)OCO2,0.4,99.0,-26.1,-11.2
CCCN1CCOC(CC(=O)Nc2ccc(Br)cc2Br)C1=O (centres undefined),0.7,.,87.0*,.
CC(C)(C)C1=NN(c2nc3ccc(Cl)cc3s2)C(=O)C1,1.35,106.0,60.2*,8.8
O=C(Nc1ccc(Cl)cc1)OC1CN2CCC1CC2 (centres undefined),0.9,.,.,.
O=C(COc1ccc(Cl)cc1Cl)NO,-5.45*,.,.,.
O=C(CNS(=O)(=O)c1ccccc1)Nc1ccc2c(c1)OCO2,0.8,103.0,4.3,55.9*
Cc1ccc(C)c(S(=O)(=O)NCC(c2ccc(N(C)C)cc2)N2CCOCC2)c1 (centres undefined),.,108.0,.,.
Clc1nc2c(Cl)cccc2s1,-1,103.0,58.7*,-24.6
COC(=O)c1nn(-c2ccccc2)c(=O)c2c(N)sc(C)c12,-0.7,73.0*,75.9*,-13.0
O=C(CNc1ccccc1Cl)N/N=C1\CCCc2ccccc21,-0.2,102.0,7.2,39.0*
O=C(c1ccccc1)N1CCn2c1nc1ccccc12,-0.85,110.0,.,-9.9
C[N+]1(C)C2CCC1CC(OC(=O)C(CO)c1ccccc1)C2 (centres undefined),0.95,104.0,65.0*!,9.3
Cn1cc(NC(=O)NCCc2ccsc2)c2ccccc2c1=O,0.45,57.0*,-7.3,-5.5
COc1ccc(NC(=O)CSc2nnc(N)s2)cc1,.,108.0,.,.

# Compound activity: PubChem BioAssay, ICCB-Longwood Screening Facility, Harvard Medical School
